The text below walks through data of PubChem BioAssay (EPA / NIEHS).

Usually AC50 stands for the concentration giving half of the maximal activity seen.

Several values for one entry are separate records, joined by “and”; a condition that tells them apart may be missing. Equal entries are not always repeated. Records with an inconclusive call do not appear. More than one record can exist for a structure, and the calls need not agree. Activity calls are given as the source filed them. How the source made its calls, unless noted: active means hit-call score of the fitted dose curve at least 0.9, where 1 is the maximum; inactive means score below 0.9.

Assay [1] has as its target human Vitamin D Receptor (VDR), VDR (gene 7421) (UniProt P11473). Kind of assay: ATG_VDR_TRANS: Attagene TRANS-FACTORIAL HepG2 Assay for human Vitamin D Receptor (VDR) (AID 2283022; active means hit-call score of the fitted dose curve at least 0.9, where 1 is the maximum). The essentials: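 HepG2 cells were transiently transfected with GAL4-UAS reporter units and a chimeric VDR-Gal4 construct, then dosed for 24 hours. Reporter mRNA was quantified by RT-PCR, fluorescent labeling, HpaI digestion and capillary electrophoresis; gain of signal analysed vs DMSO.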

The nature of assay [2]: BSK_3C_SRB: Viability Assessment in the BioMAP Diversity Plus: 3C Assay (AID 2283023).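 Further: fitted both ways against DMSO so a hit may be signal rise or drop.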 The conditions noted are these: primary human endothelial cells (HUVEC). The essentials:
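Human umbilical vein endothelial cells in the 3C system, treated 24 h. Total protein measured by 0.1% sulforhodamine B staining after 10% TCA fixation, read at 560 nm; bidirectional fit versus DMSO.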

Read-out in assay [3]: Matrix Metallopeptidase 1 (MMP1), MMP1 (gene 4312)
Nature of the assay: BSK_BE3C_MMP1: BioMAP Diversity Plus: BE3C Assay for Matrix Metallopeptidase 1 (MMP1) Biomarker Activity (AID 2283024). The conditions noted are these: primary human bronchial epithelial cells; actives raise or lower the signal. The essentials:
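Dose cells, wait 24 h, run MMP1 ELISA; cells are human bronchial epithelial primaries. Both increases and decreases relative to DMSO counted.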

Assay [4] is described as follows: BSK_3C_Vis: BioMAP Diversity Plus: 3C Assay for Morphology Visualization (AID 2283025).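 Further: fitted both ways so gain or loss versus DMSO counts.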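 On AC50: light microscopy image of cell morphology used as background control.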 The following applies: primary human endothelial cells (HUVEC). The essentials: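 Endothelial cells from human umbilical vein were treated with test chemicals for 24 h and inspected by light microscopy for changes in cell conformation.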
Read-out in assay [5]: Pselectin, SELP (gene 6403)
Nature of the assay: BSK_4H_Pselectin: BioMAP Diversity Plus: 4H Assay for Pselectin Biomarker Activity (AID 2283026). The conditions noted are these: primary human endothelial cells (HUVEC); actives raise or lower the signal. The essentials:
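Human vascular endothelium from umbilical vein; P-selectin measured by ELISA at 24 h post-dose, with cytotoxicity checked by sulforhodamine B total-protein staining in parallel cultures (0.1% SRB after 10% TCA fixation, read at 560 nm).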

The nature of assay [6]: BSK_4H_SRB: Viability Assessment in the BioMAP Diversity Plus: 4H Assay (AID 2283027).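 Further: cells exposed to compound for 24 h before staining.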 The following applies: primary human endothelial cells (HUVEC). The essentials:
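Human umbilical vein endothelial cells were dosed with chemical and, after 24 h, fixed with 10% TCA, stained with 0.1% sulforhodamine B, and read at 560 nm to give total protein as a cytotoxicity measure. Bidirectional fitting relative to DMSO control.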

Assay [7] is described as follows: BSK_BE3C_SRB: Viability Assessment in the BioMAP Diversity Plus: BE3C Assay (AID 2283028). The conditions noted are these: primary human bronchial epithelial cells. The essentials:
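Human bronchial epithelial primary cells in confluent culture, 24 h after chemical dosing; total protein by 0.1% SRB staining after 10% TCA fixation, read at 560 nm. Bidirectional fitting versus DMSO baseline.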

Read-out in assay [8]: Thrombomodulin, THBD (gene 7056)
Kind of assay: BSK_3C_Thrombomodulin: BioMAP Diversity Plus: 3C Assay for Thrombomodulin Biomarker Activity (AID 2283029). The following applies: primary human endothelial cells (HUVEC); actives raise or lower the signal. An outline of the steps: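 Thrombomodulin ELISA, human primary HUVEC, 24 h post-dose; data fitted in both directions relative to DMSO.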

Read-out in assay [9]: Urokinase-type plasminogen activator receptor (uPAR), PLAUR (gene 5329)
Nature of the assay: BSK_4H_uPAR: BioMAP Diversity Plus: 4H Assay for Urokinase-type plasminogen activator receptor (uPAR) Biomarker Activity (AID 2283030). The following applies: primary human endothelial cells (HUVEC); actives raise or lower the signal. The essentials: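 Human umbilical vein endothelial cells in the 4H system, 24 h after chemical dosing. Cell-surface uPAR measured by ELISA, fitted in both directions versus DMSO; cytotoxicity checked by SRB total protein in parallel cultures.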

Read-out in assay [10]: Vascular endothelial growth factor receptor 2 (Homo sapiens) (UniProt P35968)
Kind of assay: BSK_4H_VEGFRII: BioMAP Diversity Plus: 4H Assay for Vascular endothelial growth factor receptor 2 (VEGFR2) Biomarker Activity (AID 2283031). The conditions noted are these: primary human endothelial cells (HUVEC); actives raise or lower the signal. An outline of the steps:
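Primary human umbilical vein endothelial cells (4H system), 24 h exposure; cell-surface VEGFR2 measured by ELISA. Bidirectional fitting versus DMSO; cytotoxicity checked in parallel by SRB total-protein staining.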

Read-out in assay [11]: Human Leukocyte Antigen - DR isotype (HLADR), HLA-DRA (gene 3122)
Nature of the assay: BSK_BE3C_HLADR: BioMAP Diversity Plus: BE3C Assay for Human Leukocyte Antigen - DR isotype (HLADR) Biomarker Activity (AID 2283032). The following applies: primary human bronchial epithelial cells; actives raise or lower the signal. The essentials: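 Signal came from an ELISA for HLA-DR in human bronchial epithelial primary cells harvested 24 h after treatment; gain- and loss-of-signal fitting used DMSO controls as reference.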

Read-out in assay [12]: Vascular cell adhesion molecule 1 (VCAM1), VCAM1 (gene 7412)
Kind of assay: BSK_4H_VCAM1: BioMAP Diversity Plus: 4H Assay for Vascular cell adhesion molecule 1 (VCAM1) Biomarker Activity (AID 2283033).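 On outcome: cell-surface VCAM-1 protein measured by ELISA.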 The following applies: primary human endothelial cells (HUVEC); actives raise or lower the signal. An outline of the steps: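 Endpoint derived from bidirectional fitting against DMSO controls of VCAM-1 ELISA signal in umbilical vein endothelial cells sampled at 24 h following treatment.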

Read-out in assay [13]: Interferon-gamma inducible Protein 10 (IP10), CXCL10 (gene 3627)
Kind of assay: BSK_BE3C_IP10: BioMAP Diversity Plus: BE3C Assay for Interferon-gamma inducible Protein 10 (IP10) Biomarker Activity (AID 2283034). The following applies: primary human bronchial epithelial cells; actives raise or lower the signal. An outline of the steps: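 Using primary human bronchial epithelial cultures, the assay captures IP-10 by ELISA one day (24 h) after exposure. Parallel SRB staining of total protein flags overt cytotoxicity. Fits run bidirectionally relative to DMSO.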

Read-out in assay [14]: Monokine induced gamma interferon (MIG), CXCL9 (gene 4283)
Kind of assay: BSK_BE3C_MIG: BioMAP Diversity Plus: BE3C Assay for Monokine induced gamma interferon (MIG) Biomarker Activity (AID 2283035). The following applies: primary human bronchial epithelial cells; actives raise or lower the signal. An outline of the steps: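 ELISA read-out of MIG in human lung bronchial epithelial primary cultures, 24 h post-dosing. Bidirectional curve fit vs DMSO baseline.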

Read-out in assay [15]: Transforming growth factor beta 1 (TGFb1), TGFB1 (gene 7040)
Nature of the assay: BSK_BE3C_TGFb1: BioMAP Diversity Plus: BE3C Assay for Transforming growth factor beta 1 (TGFb1) Biomarker Activity (AID 2283036;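 further: TGF-b1 protein level measured by ELISA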). The conditions noted are these: primary human bronchial epithelial cells; actives raise or lower the signal. The essentials: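 In this human primary bronchial epithelial system, an ELISA quantified TGF-b1 one day after dosing. Endpoint changes in either direction were fitted relative to DMSO.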

Read-out in assay [16]: Plasminogen activator inhibitor-1 (PAI1), SERPINE1 (gene 5054)
Kind of assay: BSK_BE3C_PAI1: BioMAP Diversity Plus: BE3C Assay for Plasminogen activator inhibitor-1 (PAI1) Biomarker Activity (AID 2283037). The conditions noted are these: primary human bronchial epithelial cells; actives raise or lower the signal. The essentials: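 PAI-1 biomarker levels in treated human bronchial epithelial cells are determined by ELISA at 24 h. Both increases and decreases relative to DMSO are fitted.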

Read-out in assay [17]: urokinase plasminogen activator (uPA), PLAU (gene 5328)
Nature of the assay: BSK_BE3C_uPA: BioMAP Diversity Plus: BE3C Assay for urokinase plasminogen activator (uPA) Biomarker Activity (AID 2283038).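 On outcome: uPA protein level quantified by ELISA in cell cultures; uPA read one day after compound addition.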 The following applies: primary human bronchial epithelial cells; actives raise or lower the signal. An outline of the steps: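 Primary human bronchial epithelial cells, uPA measured by ELISA 24 h after dosing. Bidirectional change relative to DMSO; cytotoxicity checked in parallel cultures by sulforhodamine B total-protein staining.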

Read-out in assay [18]: Urokinase-type plasminogen activator receptor (uPAR), PLAUR (gene 5329)
Nature of the assay: BSK_BE3C_uPAR: BioMAP Diversity Plus: BE3C Assay for Urokinase-type plasminogen activator receptor (uPAR) Biomarker Activity (AID 2283039).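 On outcome: cells exposed to compound for one day before measurement.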 The conditions noted are these: primary human bronchial epithelial cells; actives raise or lower the signal. The essentials: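 A uPAR ELISA serves as the readout, taken 24 h after treating primary human bronchial epithelial cells. Responses in either direction are fitted against DMSO, which defines baseline activity.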

Read-out in assay [19]: Interleukin-6 (IL6), IL6 (gene 3569)
Kind of assay: BSK_CASM3C_IL6: BioMAP Diversity Plus: CASM3C Assay for Interleukin-6 (IL6) Biomarker Activity for (AID 2283040). The following applies: primary human coronary artery smooth muscle cells; actives raise or lower the signal.

Read-out in assay [20]: Tissue plasminogen activator (tPA), PLAT (gene 5327)
Nature of the assay: BSK_BE3C_tPA: BioMAP Diversity Plus: BE3C Assay for Tissue plasminogen activator (tPA) Biomarker Activity (AID 2283041).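 Further: tPA level quantified by ELISA one day after compound addition.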 The following applies: primary human bronchial epithelial cells; actives raise or lower the signal. The essentials: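 Bidirectional curve fitting relative to DMSO defined activity, with tPA detected by ELISA in chemically treated human bronchial epithelial primary cells at 24 hours.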

human Vitamin D Receptor (VDR), VDR (gene 7421), sequence (P11473 whole entry, looked up, the tested form may be a part): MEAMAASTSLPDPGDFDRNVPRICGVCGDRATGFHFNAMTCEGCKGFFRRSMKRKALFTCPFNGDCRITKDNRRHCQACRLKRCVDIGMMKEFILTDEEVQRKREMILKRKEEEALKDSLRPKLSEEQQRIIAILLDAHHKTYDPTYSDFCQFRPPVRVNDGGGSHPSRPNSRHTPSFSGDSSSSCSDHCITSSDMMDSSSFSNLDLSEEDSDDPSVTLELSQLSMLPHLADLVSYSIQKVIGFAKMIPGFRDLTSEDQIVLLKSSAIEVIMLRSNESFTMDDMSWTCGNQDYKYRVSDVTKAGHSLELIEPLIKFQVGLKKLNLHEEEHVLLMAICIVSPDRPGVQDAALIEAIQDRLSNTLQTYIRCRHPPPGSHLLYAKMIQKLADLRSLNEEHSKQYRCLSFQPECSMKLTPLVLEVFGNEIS

As for `S=C(S)NCCNC(=S)S.[Mn+2].[S-]C([S-])=NCCN=C([S-])[S-].[Zn+2]`, the outcome in assay [1], in assay [2], in assay [3], in assay [4], in assay [5] and in assay [6] was inactive. The result in assay [7], in [8], in assay [9], in assay [10], in [11] and in [12] was inactive. In addition, the result in assay [13], in assay [14], in [15], in assay [16], in [17] and in assay [18] was inactive. In addition, the result in assay [19] and in assay [20] was inactive. For the same compound, the half-maximal activity concentration (AC50) in assay [3] is 1.34 µM (active); in assay [11], 8.2 µM (active) and 10 µM (active); in assay [12], 10 µM (active); in assay [13], 15.2 µM (active); in assay [17], 209 nM (active) and 1.08 µM (active) and 2.73 µM (active).

Regarding `c1ccc2[nH]c(-c3cscn3)nc2c1`, the call in [1], in assay [2], in assay [3], in assay [4], in assay [5] and in assay [6] was inactive. For the same compound, the outcome in assay [7], in [9], in assay [10], in assay [11], in assay [12] and in assay [13] was inactive. In addition, the outcome in assay [14], in [15], in [16], in assay [17], in assay [18] and in assay [19] was inactive. Also, in assay [20], the outcome was inactive.

For `COC(=O)c1ccc(CNS(C)(=O)=O)cc1S(=O)(=O)NC(=O)Nc1nc(OC)cc(OC)n1`, the compound was called inactive in assay [1], in assay [2], in [3], in assay [4], in assay [5] and in [6]. Further, the outcome in [7], in assay [9], in assay [10], in assay [11], in [12] and in assay [13] was inactive. The outcome in assay [14], in assay [15], in assay [17], in [18], in [19] and in [20] was inactive.

`CCOC(=O)NCCOc1ccc(Oc2ccccc2)cc1`: the compound was classed as inactive in [1], in [3], in assay [5], in assay [6], in assay [7] and in assay [8]. Further, the result in [9], in assay [10], in [12], in assay [13], in assay [14] and in assay [15] was inactive. Also, the result in assay [17], in assay [18], in assay [19] and in assay [20] was inactive. In addition, the AC50 in assay [2] was 20 µM (active); in [4] it was 39 µM (active); in assay [11] it was 15.7 µM (active).

In the case of `O=C(O)C1(C(=O)Nc2ccc(Cl)cc2Cl)CC1`, the compound was classed as inactive in assay [1], in assay [2], in [3], in [4], in assay [5] and in [6]. Moreover, the outcome in [7], in [9], in assay [10], in assay [12], in assay [14] and in assay [15] was inactive. The result in assay [16], in assay [17], in assay [18], in assay [19] and in assay [20] was inactive. For the same compound, the AC50 in assay [11] was 10.7 µM (active); in assay [13], 23.8 µM (active).

Turning to `CCCOC(=O)NCCCN(C)C`, the result in [1], in assay [2], in assay [3], in assay [4], in assay [5] and in [6] was inactive. The result in [7], in assay [9], in [10], in [12], in assay [13] and in assay [14] was inactive. Moreover, the outcome in assay [15], in assay [17], in assay [19] and in [20] was inactive. Also, the AC50 is 4.29 µM (active) in [11] and 0.148 µM (active) in assay [18].
